Experimental data taken from PubChem BioAssay AID1490 (National Center for Advancing Translational Sciences (NCATS), 2009).
“And” between values parts separate entries of the source, which are not always exact repeats. Equal entries are not always repeated. About 11,000 (3.5%) of roughly 310,000 compounds were called active. Another 4% or so got no clear call; they are omitted. The list comes from a sample in which actives are over-represented; it also holds similar structures and randomly drawn compounds. Values without a mark were called inactive. The call rests on the fitted dose curve; in most records, active means well fitted inhibition curve with a large enough effect; inconclusive means small, poorly fitted or top-dose-only effect, or another doubt; inactive means no such curve, though single readings can be large or run the other way.

target: 4'-phosphopantetheinyl transferase ffp (Bacillus subtilis) (UniProt Q9F4F7); assay: qHTS Assay for Inhibitors of Bacillus subtilis Sfp phosphopantetheinyl transferase (PPTase); conditions: Biochemical Sfp PPTase activity;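 further: the enzyme is Sfp with the accession as filed and its product quenches rhodamine fluorescence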;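 on largest response in the series, negative = inhibition: 0% = enzyme reaction without inhibitor and -100% = no enzyme wells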
Source text: Assay Submitter: Michael Burkart, University of California, San Diego
Screening Center PI: Austin, C.P.
Screening Center: NIH Chemical Genomics Center [NCGC]
The covalent attachment of a phosphopantetheinyl (4'-PP) arm to a variety of synthases and other proteins is a key posttranslational protein modification. The 4'-PP is installed on the proteins post-translationally from coenzyme A (CoA) on a conserved serine residue by action of phosphopantetheinyl transferase (PPTase) enzymes. Phosphopantetheinylation is essential for synthase activity, and removal of the PPTase gene precludes natural product synthesis in microorganisms, or in the case of fatty acid biosynthesis, renders the organism unviable. PPTase enzymes belong to a distinct structural superfamily. Within bacteria, these enzymes are grouped into two classes based upon primary structure, the AcpS-Type and Sfp-Type PPTases.
Sfp-type PPTases, corresponding to an activator of surfactin production in Bacillus subtilis, are responsible for modifying type I polyketide and nonribosomal peptide synthases of prokaryotes. Sfp-type PPTases are responsible for the activation of a variety of pathogen-associated virulence factors. Among these compounds are toxins such as mycolactone from Mycobacterium ulcerans, siderophores such as vibriobactin from Vibrio cholerae or mycobactin from Mycobacterium tuberculosis, as well as the mycolic acids which form the waxy cell wall of Mycobacteria. The biosyntheses of these natural products are considered attractive targets for drug design.
In search of small molecule Sfp-PPTase inhibitors, a fluorescence quenching assay was developed for detection of Bacillus subtilis Sfp-PPTase enzymatic activity in a miniaturized high-throughput format. The consensus ybbr acceptor peptide […] was N-terminally labeled with Black Hole Quencher-2 (BHQ-2) and used in combination with rhodamine-labeled coenzyme A as a co-substrate.
Inhibition of Sfp-PPTase was detected by recording the fluorescence intensity change over a 30-minute reaction period at a 525 nm excitation and 598 nm emission. Reagents were supplied by Michael Burkart and Timothy Foley, University of California at San Diego.
This BioAssay deposition is for validation of the developed Sfp-PPtase assay.
Assay Buffer: 50 mM Hepes-Na pH 7.6, 10 mM MgCl2, 0.01% Nonidet P-40, and 0.01% BSA.
3 uL of Sfp-PPTase enzyme (final concentration 15 nM) and 1 uL of substrate mixture (final concentration for rhodamine-CoA and BHQ-2-YbbR 5 uM and 12.5 uM, respectively) dispensed in columns 1, 2, 5 - 48. Columns 1 and 2 used to generate neutral control (uninhibited reaction)
Three uL of reagents, consisting of buffer (in columns 3 and 4 as negative control) and Sfp-PPTase (in columns 1, 2, 5 - 48) were dispensed into 1,536-well Greiner black solid bottom plate. Compounds (23 nL) were transferred via Kalypsys pintool equipped with 1,536-pin array. The plate was incubated for 15 min at room temperature, followed by the addition of 1 uL substrate to start the reaction. The plate was then centrifuged at 1000 rpm for 15 seconds, and the fluorescence intensity recorded on a ViewLux High-throughput CCD imager (Perkin-Elmer) using standard BODIPY optics (525 nm excitation and 598 nm emission). The plate was then incubated for 30 minutes, and a second read on the ViewLux was performed. The fluorescence intensity difference over the 30-minute period was used to calculate the respective reaction rate for each well.
Potency means the concentration at half of the fitted maximal effect.

Row | SMILES | largest response in the series, negative = inhibition | Potency
1 | Cn1cc(-c2nc3cnc(N4CCNCC4)nc3n(CCC#N)c2=O)c2ccccc21 | -19.5% | 
2 | Cc1ccc(C)c(S(=O)(=O)N2CCCOC2CNC(=O)C(=O)NC2CCCCC2)c1 (centres undefined) | 11.5% | 
3 | COc1ccc(N=Nc2c(-c3ccc(OC)cc3)[nH]oc2=O)cc1 | 24.2% | 
4 | COc1cccc(N(C(=O)c2snc(C(N)=O)c2N)C(C(=O)NCC2CCCO2)c2c[nH]c3ccccc23)c1 (centres undefined) | -7.12% | 
5 | Cc1ccc(-c2cc(C(=O)N/N=C/C=C/c3ccco3)c3ccccc3n2)cc1C |  | 28.2 µM (active)
6 | COc1ccc2c(CC(=O)N3CCc4cc(OC)c(OC)cc4C3)coc2c1 | 1% | 
7 | CN1CCN(CCCCOc2cccc3ccccc23)CC1 | 4.87% | 
8 | CCc1nc(SCC(=O)NNC(=O)c2ccc(C)cc2)c2ccccc2n1 | 10% | 
9 | C=CC(=O)c1ccc2ccccc2c1 |  | 3.55 µM (active) and 31.6 µM (active)
10 | CS(=O)(=O)n1nc(-c2ccco2)nc1N | 23.7% | 
11 | CCN(CC)CCN1C(=O)C(=O)/C(=C(/O)c2ccc(OC)c(OC)c2)C1c1ccccn1 (centres undefined) |  | 56.2 µM (active)
12 | Cc1ccc(C(=O)NCCN2CCOCC2)cc1C | 11.9% | 
13 | COc1ccc(C(=O)O/N=C(\N)Cc2ccc(Cl)cc2Cl)cc1OC | 0.628% | 
14 | O=C(CN1C(=O)c2ccccc2C1=O)NCc1ccc(C(=O)O)cc1 | 9.6% | 
15 | COc1ccccc1NC(=O)CCN1CCN(c2ccc(Cl)cc2)CC1 | 3.28% | 
16 | COc1ccc(NC(=O)Cn2ncn3c(cc4ccccc43)c2=O)c(OC)c1OC | 14.8% | 
17 | CC1CCN(CCCn2c(SCC(=O)NC3CCCC3)nc3ccccc3c2=O)CC1 | 6.04% | 
18 | Cc1ccccc1N1CCN(CCCN2C(=O)C3CCCCN3C2=O)CC1 (centres undefined) | 17.8% | 
19 | COc1cc(OC)c(OC)cc1CN1CCN(C(=O)c2cccc3ccccc23)CC1 | -29.2% | 
20 | COCCNC(=O)c1ccc2c(c1)ncn2-c1ccc(C)c(Cl)c1 | 6.27% | 

Row | SMILES | largest response in the series, negative = inhibition | Potency
21 | Cc1ccc(OC(=O)c2c(C)nn(-c3ccccc3)c2C)cc1 | -5.58% | 
22 | O=C(Nc1nnc(C2=COCCO2)o1)c1ccc([N+](=O)[O-])s1 | 5.3% | 
23 | O=C(CCCN1C(=O)/C(=C/c2ccco2)SC1=S)Nc1ccccc1 |  | 31.6 µM (active)
24 | Cc1nc2ccc(S(=O)(=O)N(C)CC(=O)NC(C)c3ccccc3)cc2s1 (centres undefined) | 10.4% | 
25 | Cc1cccc(NC(=O)CSCC(=O)Nc2nnc(C3CC3)s2)c1 | -4.58% | 
26 | CCc1[nH]nc(C(=O)N2CCCC(CO)(Cc3ccc(F)cc3F)C2)c1C (centres undefined) | 4.7% | 
27 | C=C1CCN(C(CC(C)C)C(=O)N2CCOCC2)S(=O)(=O)c2ccccc21 (centres undefined) | -9.91% | 
28 | O=C(CN(C(=O)c1csnn1)c1cccc(Cl)c1)NC1CCCC1 | 5.89% | 
29 | C/C=C/C=N/NC(=O)c1ccncc1 | -22.5% | 
30 | CCOC(=O)CNc1nc(Cl)nc(Nc2ccc(OC)cc2OC)n1 | 11.3% | 
31 | Cc1cc(C(=O)N/N=C/c2ccc(N3CCOCC3)cc2)c(C)o1 | 16% | 
32 | C=CCOc1ccc(/C=C/C(=O)OCC(=O)NC2CCCCCC2)cc1 | 16.7% | 
33 | CCN1CCCC1CNC(=O)c1cc2cc(OC)c(OC)cc2[nH]1 (centres undefined) | 18.4% | 
34 | COC(=O)C1=C(C)NC2=C(C(=O)c3ccccc32)C1c1ccc(-c2ccc(C(=O)O)cc2)o1 (centres undefined) |  | 14.1 µM (active)
35 | Cc1cc(C)c2oc(C(=O)Nc3ccc(S(=O)(=O)Nc4nccc(C)n4)cc3)cc(=O)c2c1 | 13.2% | 
36 | CCOC(=O)COn1c(=O)c(-c2ccc(OCC)cc2)[n+]([O-])c2ccccc21 | 1.13% | 
37 | O=C(NC(=S)Nc1ccccc1C(=O)O)c1ccc(-c2ccc(Br)cc2)o1 |  | 31.6 µM (active)
38 | C=CCn1c(CSc2nc3ccccc3s2)nnc1SCC(=O)NCc1ccco1 |  | 15.8 µM (active)
39 | O=S(=O)(c1ccc(-c2ccno2)s1)N1CCCCC1 | 11.8% | 
40 | CC(O)c1nc2c(c(=O)n(C)c(=O)n2C)n1C (centres undefined) | 11.9% | 

Row | SMILES | largest response in the series, negative = inhibition | Potency
41 | O=C(Nc1ccc(C(=O)N2CCCCC2)cc1)c1cccc([N+](=O)[O-])c1 | 17.2% | 
42 | O=C1C=C(c2ccc(Cl)cc2)C(=O)N1Nc1ccccc1 |  | 10 µM (active)
43 | COc1ccc(-c2cc(=O)oc3cc(OC(C)C(=O)NCC4CCC(C(=O)O)CC4)ccc23)cc1 (centres undefined) | 18.5% | 
44 | CCc1ccc(-c2cc(C(=O)NCc3ccco3)c3ccccc3n2)s1 |  | 31.6 µM (active)
45 | COc1ccccc1NC(=O)[C@H](COCc1ccccc1)NC(=O)OC(C)(C)C | 14.9% | 
46 | C=CCn1c(SCc2c(C)noc2C)nc2sc3c(c2c1=O)CCC(C)C3 (centres undefined) | -23.8% | 
47 | CCn1cc(C(=O)N2CC(C)CC(C)C2)c(=O)c2cc(S(=O)(=O)N3CCCC3)ccc21 (centres undefined) | 3.15% | 
48 | O=C(O)C1CCN(c2ccc([N+](=O)[O-])cc2[N+](=O)[O-])CC1 | 13.6% | 
49 | CCOc1cccc(/C=N/NC(=S)NCCN2CCOCC2)c1O | 9.81% | 
50 | CCc1ccc(NC(=O)C(=O)NNC(=O)c2cccs2)cc1 | 6.91% | 
51 | O=c1c([N+](=O)[O-])cc(C(F)(F)F)cn1Cc1cccc(Cl)c1 | 3.19% | 
52 | Brc1ccccc1/C=N/Nc1nc2ccccc2o1 | -1.43% | 
53 | Cc1ccc(SCC(CC(C)C)N2CCN(CCc3ccccc3)CCC2=O)cc1 (centres undefined) | -29.9% | 
54 | O=c1cc(CO)oc(C(Nc2cccc(C(F)(F)F)c2)c2ccccn2)c1O (centres undefined) |  | 7.94 µM (active)
55 | CN(Cc1ccccc1)C(=O)C1CCCN(c2ncnc3c2nc2n3CCCCC2)C1 (centres undefined) | -5.59% | 
56 | Cc1n[nH]c(C)c1S(=O)(=O)N1CCCC(C(=O)Nc2ccc(Br)cc2)C1 (centres undefined) | 15.6% | 
57 | CCOc1ccc(CN(C)C(=O)c2ccc(=O)[nH]c2)cc1 | 8.69% | 
58 | Cc1cccc(-c2cc(=O)c3cc(C)ccc3o2)c1 |  | 3.55 µM (active)
59 | Cc1[nH][nH]c(=O)c1C(c1ccc2c(c1)OCO2)c1c(C)[nH][nH]c1=O | 5.9% | 
